The values below come from PubChem BioAssay (NCATS).

Test [1] is described as follows: qHTS assay for small molecule antagonists of peroxisome proliferator-activated receptor delta signaling (AID 588535; active = well fitted inhibition curve with a large enough effect in the signal ratio, with a control signal flat, not every such curve was filed as active; the % refers to the signal ratio;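 as to max response: cells co-treated with a PPAR-delta agonist as stimulator during compound exposure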). As to conditions: HEK293T PPARd-UAS-bla, beta-lactamase FRET ratio, 18 h; 460 nm channel. The method, boiled down: (§1)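 Antagonist-mode qHTS using GeneBLAzer PPAR-delta-UAS-bla HEK293T cells; compound exposure 18 hrs at 37 C over a titration. Ratiometric CCF4 fluorescence at 460/530 nm; concentration-response points fitted to the Hill equation.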

Test [2] deals with Peroxisome proliferator-activated receptor delta (Homo sapiens) (UniProt Q03181). The test is described as above. The method, boiled down: as §1
In test [3] the target is Peroxisome proliferator-activated receptor gamma (Homo sapiens) (UniProt P37231). As to the kind of experiment: qHTS assay for small molecule agonists of peroxisome proliferator-activated receptor gamma signaling (AID 588536; active = well fitted curve in the direction sought with a large enough effect in the signal ratio, with a control signal flat, not every such curve was filed as active; the % refers to the signal ratio;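 also: 0% = DMSO basal wells and 100% = rosiglitazone at 2 µM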). Put shortly: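 This is an agonist-mode beta-lactamase reporter assay in HEK293 PPAR-gamma-UAS-bla cells with 1% charcoal/dextran FBS. Compound titrations ran 16 h at 37 C before CCF4 detection. EC50 and efficacy are Hill fits scaled to 2 uM rosiglitazone (100%) and DMSO basal.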

Test [4] addresses Vitamin D3 receptor (Homo sapiens) (UniProt P11473). The experiment in a line: qHTS assay for small molecule antagonists of vitamin D receptor signaling (AID 588541; calls by dose curve;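 also: receptor activated by calcitriol during compound treatment; series mostly up to about 77 µM; % is scaled to controls: 0 for no effect and ±100 for the full control effect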). The method, boiled down:
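Antagonist-mode beta-lactamase reporter assay: HEK293T VDR-UAS-bla cells were exposed to titrated compound alongside 1-alpha,25-dihydroxyvitamin D3 at 3 nM final for 16 h. Values were normalized to the 50 nM agonist control and DMSO basal, with IC50 and efficacy from Hill equation fits.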

Test [5] addresses Thyroid hormone receptor beta (Homo sapiens) (UniProt P10828). The experiment in a line: qHTS assay for small molecule agonists of thyroid hormone receptor beta signaling (AID 588545; calls by dose curve;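 also: 0% = DMSO only and 100% = 10 nM T3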). Put shortly: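 Efficacy and EC50 values derive from Hill fits of qHTS titration data, normalized to 10 nM T3 and DMSO-only wells. HEK 293 reporter cells were stimulated for 18 hrs at 37 C, with beta-lactamase activity measured by CCF4 fluorescence.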

Test [6] can be described thus: qHTS assay for small molecule antagonists of retinoid X receptor alpha signaling (AID 588546; active = well fitted inhibition curve with a large enough effect in the signal ratio, with a control signal flat, not every such curve was filed as active; the % refers to the signal ratio;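 also: cells stimulated with 9-cis-retinoic acid as agonist; % is scaled to controls: 0 for no effect and ±100 for the full control effect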). Conditions: HEK293T RXRa-UAS-bla, beta-lactamase ratio, antagonist mode; measured here: W530 green channel, cytotoxicity proxy. The method, boiled down: (§2)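 Beta-lactamase reporter inhibition, read as CCF4 fluorescence ratio (ex 405, em 460/530 nm) after 2 h at RT. HEK293T UAS-bla cells, 2500/well, were stimulated with 9-cis-RA at 500 or 100 nM final alongside test compound for 18 h at 37 C.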

Test [7] deals with Retinoic acid receptor RXR-alpha (Homo sapiens) (UniProt P19793). Described as above. Conditions: HEK293T RXRa-UAS-bla, beta-lactamase ratio, antagonist mode. The method, boiled down: as §2
For test [8], the target named is Thyroid hormone receptor beta (Homo sapiens) (UniProt P10828). The experiment in a line: qHTS assay for small molecule antagonists of thyroid hormone receptor beta signaling (AID 588547; active = well fitted inhibition curve with a large enough effect in the signal ratio, with a control signal flat, not every such curve was filed as active; the % refers to the signal ratio;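 also: cells stimulated with 0.4 nM T3 agonist during compound exposure; series mostly up to about 77 µM; % is scaled to controls: 0 for no effect and ±100 for the full control effect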). As to conditions: TR-UAS-bla HEK293, beta-lactamase ratio, antagonist mode, 18 h. Put shortly:
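Inhibition of T3-driven (0.4nM final) beta-lactamase reporter activity was measured over 0.59 nM to 92 uM compound after 18 h at 37 C. The cells were GripTite HEK293 TR-UAS-bla in charcoal/dextran-stripped serum, with CCF4 ratio read-out and IC50 from Hill fits.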
A general note: In qHTS, concentration-response curves come from the screen itself.

Test [9] in a line: qHTS assay for small molecule activators of the p53 signaling pathway (AID 651743; active = well fitted activation curve with a large enough effect in the signal ratio, not every such curve was filed as active; the % refers to the signal ratio; also: series mostly up to about 92 µM; % of control where 0% means no effect). As to conditions: HCT-116 p53RE-bla, beta-lactamase FRET ratio, 16 h; activation: stronger effect = higher value. The method, boiled down: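 A beta-lactamase reporter under p53 response element control, stably carried by HCT-116 cells, reported pathway activation. Test compounds were applied for 16 hours at 37 C, and fluorescence was measured 2 hours after adding the B/G FRET substrate.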

A short description of test [10]: qHTS assay for environmental chemicals that activate the Aryl hydrocarbon Receptor (AhR) signaling pathway (AID 651777). Also: % of control where 0% means no effect; nearly all actives have a fitted effect of over 15% in size. Conditions: 1A2-DRE human hepatoma cells, luciferase, 24 h; activation: stronger effect = higher value. Put shortly:
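Stable CYP1A2 promoter/DRE-luciferase human hepatoma line treated 24 hr; One-Glo luminescence, 30 min RT.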

Test [11] deals with Peroxisome proliferator-activated receptor alpha (Homo sapiens) (UniProt Q07869). The experiment in a line: qHTS assay for small molecule agonists of the peroxisome proliferator-activated receptor alpha (PPARalpha) signaling pathway (AID 651778). Also: % of control where 0% means no effect. Conditions: PathHunter PPARalpha complementation, chemiluminescence, 6 h; max response: stronger effect = higher value. The method, boiled down: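 Chemiluminescence from complemented enzyme reported PPARalpha activation in cells after 6 hr of compound treatment at 37 C. The detection reagent was incubated for 60 min at room temperature, and compounds were scored as agonists.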

Test [12] can be described thus: qHTS assay for small molecule agonists of the antioxidant response element (ARE) signaling pathway measured by Nrf2-dependant transcriptional activity (AID 720636; active = well fitted curve in the direction sought with a large enough effect in the repeat runs; an effect the other way counts as inactive or inconclusive;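 also: HepG2 cells with an ARE-driven luciferase reporter; % of control where 0% means no effect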). Put shortly: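 Reporter gene assay, HepG2 ARE-luc: 16 hr compound, 37 C, 5% CO2; read-out luciferase luminescence.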
Test [13] in a line: qHTS assay for small molecule agonists of the antioxidant response element (ARE) signaling pathway measured by Nrf2-dependant transcriptional activity - cell viability counter screen (AID 720653; active = well fitted curve in the direction sought with a large enough effect in the repeat runs; an effect the other way counts as inactive or inconclusive; also: % is scaled to controls: 0 for no effect and ±100 for the full control effect). Conditions: ARE-bla HepG2 viability, CellTiter-Glo ATP luminescence, 16 h; max response: stronger effect = lower value. The method, boiled down:
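Cytotoxicity counter screen: intracellular ATP quantified by CellTiter-Glo luminescence in the same ARE-bla HepG2 plates, after 16 h compound exposure and a 2 h beta-lactamase substrate step.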

Test [14] in a line: qHTS assay for cell viability of HEK293 cells (AID 743288). Also: % is scaled to controls: 0 for no effect and ±100 for the full control effect; nearly all actives have a fitted effect of over 50% in size. Conditions: ATP luminescence (CellTiter-Glo), 18 h; max response: stronger effect = lower value. The method, boiled down:
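HEK293, 18 h, 37 C, ATP luminescence. Cells at 2,000/well were allowed at least 5 h to settle before dosing; CellTiter-Glo developed 30 min at RT.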

The nature of test [15]: qHTS assay for cell viability of the p53RE-bla HCT-116 cell line (AID 743292). Also: % is scaled to controls: 0 for no effect and ±100 for the full control effect; nearly all actives have a fitted effect of over 55% in size. Put shortly: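 Readout: CellTiter-Glo luminescence after 30 min RT. Treatment: compounds in DMSO, 16 h, 37 C. Cells: CellSensor p53RE-bla HCT-116, 4,000/well, preincubated 5 h.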
In test [16] the target is Nuclear receptor subfamily 1 group I member 2 (Rattus norvegicus) (UniProt Q9R1A7). The experiment in a line: qHTS assay for small molecule activators of the rat pregnane X receptor (rPXR) signaling pathway (AID 651751; call rule not given here; also: 0% is about no effect). As to conditions: rPXR reporter cells, luciferase (One-Glo), 24 h.
Test [17] in a line: qHTS assay for small molecule activators of the human pregnane X receptor (PXR) signaling pathway (AID 720659; call rule not given here; also: 0% is about no effect).
Test [18] in a line: qHTS assay for small molecule agonists of retinoid X receptor alpha signaling (AID 588544; calls by dose curve;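 as to activation: 0% = DMSO basal wells and 100% = reference agonist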). As to conditions: HEK293T RXRa-UAS-bla, beta-lactamase reporter, 18 h; 530 nm emission.
Test [19] addresses Estrogen receptor (Homo sapiens) (UniProt P03372). As to the kind of experiment: qHTS assay for small molecule agonists of estrogen receptor alpha signaling (AID 588514; calls by dose curve;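 also: 0% = vehicle only and 100% = reference agonist; nearly all actives have a fitted effect of over 70% in size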). The method, boiled down:
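Fluorescence from CCF4 cleavage reports ER-alpha-driven beta-lactamase expression in HEK 293 cells treated 18 hrs at 37 C. Data normalized to 17-beta-estradiol (20 nM) and DMSO, fitted to Hill equation.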

Test [20] concerns the target Retinoic acid receptor RXR-alpha (Homo sapiens) (UniProt P19793). The experiment in a line: qHTS assay for small molecule agonists of retinoid X receptor alpha signaling (AID 588544).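 As to activation: 0% = DMSO basal wells and 100% = reference agonist.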

Each structure is given as a SMILES string. Records with an inconclusive call do not appear. Active and inactive are the calls of the source. Unless noted, calls follow the shape of the dose curve; as a rule, active = well fitted curve in the direction sought with a large enough effect; inconclusive = small, poorly fitted or top-dose-only effect, or another doubt; inactive = no such curve, though single readings can be large; an effect the other way counts as inactive or inconclusive.

Sequence of Peroxisome proliferator-activated receptor gamma (Homo sapiens) (P37231 whole entry, looked up): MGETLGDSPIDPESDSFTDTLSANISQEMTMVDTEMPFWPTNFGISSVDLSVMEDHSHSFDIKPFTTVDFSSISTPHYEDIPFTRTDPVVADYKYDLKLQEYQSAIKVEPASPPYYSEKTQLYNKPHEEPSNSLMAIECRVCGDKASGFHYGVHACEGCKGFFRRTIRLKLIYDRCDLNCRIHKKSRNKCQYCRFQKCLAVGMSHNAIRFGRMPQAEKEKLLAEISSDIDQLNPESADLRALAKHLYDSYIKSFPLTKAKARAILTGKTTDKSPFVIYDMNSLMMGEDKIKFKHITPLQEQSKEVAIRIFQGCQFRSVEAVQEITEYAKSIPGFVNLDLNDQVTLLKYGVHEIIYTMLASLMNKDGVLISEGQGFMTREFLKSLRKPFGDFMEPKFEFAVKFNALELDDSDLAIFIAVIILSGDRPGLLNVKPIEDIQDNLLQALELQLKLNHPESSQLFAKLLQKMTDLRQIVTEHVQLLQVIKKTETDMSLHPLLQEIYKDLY
Sequence of Vitamin D3 receptor (Homo sapiens) (P11473 whole entry, looked up): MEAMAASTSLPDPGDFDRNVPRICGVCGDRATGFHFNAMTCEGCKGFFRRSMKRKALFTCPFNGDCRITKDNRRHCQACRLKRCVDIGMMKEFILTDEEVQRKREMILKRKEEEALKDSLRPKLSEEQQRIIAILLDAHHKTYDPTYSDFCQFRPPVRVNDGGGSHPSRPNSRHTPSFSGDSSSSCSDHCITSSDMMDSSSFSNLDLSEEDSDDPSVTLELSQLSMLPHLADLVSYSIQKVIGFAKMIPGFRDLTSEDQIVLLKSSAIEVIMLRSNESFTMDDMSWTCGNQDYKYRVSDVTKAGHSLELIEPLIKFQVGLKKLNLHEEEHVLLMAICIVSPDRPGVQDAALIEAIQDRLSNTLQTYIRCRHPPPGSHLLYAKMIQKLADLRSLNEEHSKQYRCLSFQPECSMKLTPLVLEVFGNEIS
Sequence of Retinoic acid receptor RXR-alpha (Homo sapiens) (P19793 whole entry, looked up): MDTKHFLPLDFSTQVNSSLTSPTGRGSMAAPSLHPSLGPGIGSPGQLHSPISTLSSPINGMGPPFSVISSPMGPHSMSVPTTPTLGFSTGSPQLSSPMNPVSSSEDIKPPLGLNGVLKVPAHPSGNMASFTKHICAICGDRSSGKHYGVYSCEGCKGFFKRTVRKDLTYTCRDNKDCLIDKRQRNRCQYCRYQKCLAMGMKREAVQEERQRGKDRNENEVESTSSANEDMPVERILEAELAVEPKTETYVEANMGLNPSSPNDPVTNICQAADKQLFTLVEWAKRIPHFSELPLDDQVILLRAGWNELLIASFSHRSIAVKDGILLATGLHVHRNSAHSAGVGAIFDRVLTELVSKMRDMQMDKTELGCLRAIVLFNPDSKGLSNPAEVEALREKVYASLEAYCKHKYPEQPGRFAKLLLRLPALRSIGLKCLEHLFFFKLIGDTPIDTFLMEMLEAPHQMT
Sequence of Nuclear receptor subfamily 1 group I member 2 (Rattus norvegicus) (Q9R1A7 whole entry, looked up): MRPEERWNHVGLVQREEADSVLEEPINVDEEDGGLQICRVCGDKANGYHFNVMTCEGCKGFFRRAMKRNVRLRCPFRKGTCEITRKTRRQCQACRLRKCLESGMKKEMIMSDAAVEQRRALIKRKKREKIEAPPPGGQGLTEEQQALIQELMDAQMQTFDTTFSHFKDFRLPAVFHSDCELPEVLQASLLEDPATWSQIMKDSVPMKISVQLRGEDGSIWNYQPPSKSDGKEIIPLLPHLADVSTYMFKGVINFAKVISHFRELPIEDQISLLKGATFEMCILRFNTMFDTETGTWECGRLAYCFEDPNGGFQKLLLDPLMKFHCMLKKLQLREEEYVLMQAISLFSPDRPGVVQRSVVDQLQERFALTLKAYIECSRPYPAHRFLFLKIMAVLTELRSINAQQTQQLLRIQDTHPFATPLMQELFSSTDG
Sequence of Estrogen receptor (Homo sapiens) (P03372 whole entry, looked up): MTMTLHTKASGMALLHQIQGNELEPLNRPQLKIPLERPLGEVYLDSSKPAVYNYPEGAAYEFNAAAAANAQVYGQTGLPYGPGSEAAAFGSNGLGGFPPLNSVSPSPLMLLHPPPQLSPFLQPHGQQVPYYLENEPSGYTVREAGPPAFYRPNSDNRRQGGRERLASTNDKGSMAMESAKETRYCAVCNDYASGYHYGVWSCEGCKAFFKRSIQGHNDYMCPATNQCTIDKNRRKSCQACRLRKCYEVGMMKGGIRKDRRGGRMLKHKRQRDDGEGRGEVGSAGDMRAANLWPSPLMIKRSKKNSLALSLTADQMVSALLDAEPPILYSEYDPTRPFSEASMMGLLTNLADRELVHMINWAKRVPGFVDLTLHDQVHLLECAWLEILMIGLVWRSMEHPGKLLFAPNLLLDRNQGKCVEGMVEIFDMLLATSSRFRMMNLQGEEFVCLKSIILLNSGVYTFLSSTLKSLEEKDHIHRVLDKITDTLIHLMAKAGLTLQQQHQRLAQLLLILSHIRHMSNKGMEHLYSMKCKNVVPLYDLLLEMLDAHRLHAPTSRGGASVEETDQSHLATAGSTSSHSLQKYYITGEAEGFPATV
Sequence of Peroxisome proliferator-activated receptor alpha (Homo sapiens) (Q07869 whole entry, looked up): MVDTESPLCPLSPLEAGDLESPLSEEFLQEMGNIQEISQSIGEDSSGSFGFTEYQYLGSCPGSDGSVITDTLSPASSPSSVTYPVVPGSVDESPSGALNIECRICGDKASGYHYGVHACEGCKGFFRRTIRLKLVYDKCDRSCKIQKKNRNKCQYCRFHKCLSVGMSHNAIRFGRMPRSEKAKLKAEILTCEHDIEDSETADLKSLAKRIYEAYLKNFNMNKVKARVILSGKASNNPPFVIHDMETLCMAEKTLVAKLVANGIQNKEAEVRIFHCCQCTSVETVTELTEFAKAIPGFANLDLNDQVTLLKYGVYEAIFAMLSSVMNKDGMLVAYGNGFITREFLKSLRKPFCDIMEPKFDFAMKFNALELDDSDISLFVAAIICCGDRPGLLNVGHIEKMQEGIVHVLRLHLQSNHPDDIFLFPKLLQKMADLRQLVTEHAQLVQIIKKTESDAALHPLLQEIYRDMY
Sequence of Peroxisome proliferator-activated receptor delta (Homo sapiens) (Q03181 whole entry, looked up): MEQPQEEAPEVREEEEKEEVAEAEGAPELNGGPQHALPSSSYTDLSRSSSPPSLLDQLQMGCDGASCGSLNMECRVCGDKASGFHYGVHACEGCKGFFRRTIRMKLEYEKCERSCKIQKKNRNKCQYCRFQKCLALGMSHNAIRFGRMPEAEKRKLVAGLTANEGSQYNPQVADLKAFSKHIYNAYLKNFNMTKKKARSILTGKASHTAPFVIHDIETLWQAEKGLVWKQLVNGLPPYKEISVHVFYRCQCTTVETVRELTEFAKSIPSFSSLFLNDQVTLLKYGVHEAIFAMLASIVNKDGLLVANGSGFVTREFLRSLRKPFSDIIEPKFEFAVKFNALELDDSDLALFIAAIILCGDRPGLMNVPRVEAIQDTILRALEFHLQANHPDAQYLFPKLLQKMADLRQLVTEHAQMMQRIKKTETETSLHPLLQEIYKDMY
Sequence of Thyroid hormone receptor beta (Homo sapiens) (P10828 whole entry, looked up): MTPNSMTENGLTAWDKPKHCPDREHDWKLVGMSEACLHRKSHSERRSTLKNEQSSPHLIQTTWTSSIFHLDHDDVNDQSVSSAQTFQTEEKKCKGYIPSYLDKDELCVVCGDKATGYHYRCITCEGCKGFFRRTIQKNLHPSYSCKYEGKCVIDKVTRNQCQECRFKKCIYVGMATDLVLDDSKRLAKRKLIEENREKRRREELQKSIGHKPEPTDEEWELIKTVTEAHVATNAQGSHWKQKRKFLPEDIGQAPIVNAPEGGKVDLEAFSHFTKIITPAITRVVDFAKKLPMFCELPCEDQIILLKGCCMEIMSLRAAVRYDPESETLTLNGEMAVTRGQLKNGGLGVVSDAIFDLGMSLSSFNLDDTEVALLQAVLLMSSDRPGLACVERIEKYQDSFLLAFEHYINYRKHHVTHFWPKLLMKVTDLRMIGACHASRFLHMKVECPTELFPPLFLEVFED

For `CCCCCCc1ccc(N)cc1`, the max response in test [1] was 65.6%; in test [6], -5.49%; in [7], -10.1% (inactive); in test [11] it was 0.597% (inactive); in test [13] it was -14.6% (inactive); in test [14] it was -16% (inactive). Also, the max response in [16] was -2.28% (inactive). In addition, the Potency entry in test [2], in test [4], in [5], in test [12] and in test [15] was “inactive” each time. Also, the molecule was called inactive in test [3] and in test [17]. In addition, the activity change % (negative = inhibition) in test [8] was 1.93% (inactive). The activation was 0.412% (inactive) in [9] and 2.42% (inactive) in [10].

As to `C[Si]1(C)O[Si](C)(C)O[Si](C)(C)O1`, the max response in [1] is -11.7%; in [18], -4.52%; in test [6], -6.48%; in test [7] it was 2.26% (inactive); in test [11], 0.478% (inactive); in test [13], -2.26% (inactive). Moreover, the max response was -1.41% (inactive) in [14] and -5.54% (inactive) in test [16]. Besides, the Potency result in test [2], in test [12] and in [15] was “inactive” in each case. The result in test [3] and in [17] was inactive. Besides, the activity change % (negative = inhibition) in test [8] is 5.16% (inactive). Moreover, the activation in test [9] is -3.38% (inactive); in [10] it was 1% (inactive).

With `COC(=O)CSc1cc(N=c2sc(=O)n3n2CCCC3)c(F)cc1Cl`, in test [3], the molecule was called inactive. In addition, the Potency entry in test [4], in [5] and in test [12] was “inactive” each time. Moreover, in [10], the activation was -2.58% (inactive). Further, the max response in test [11] was 0.865% (inactive); in [13], 8.69% (inactive); in test [14], 4.83% (inactive).

As for `O=C(Cl)c1ccc(C(=O)Cl)cc1`, the Potency result in test [19], in test [2], in [4], in test [20], in test [5] and in test [12] was “inactive” each time. In addition, the Potency result in [15] was “inactive”. Further, the max response in test [1] is -9.41%; in test [18], -3.06%; in test [6] it was -14.3%; in test [7] it was 2.6% (inactive); in test [11] it was -0.543% (inactive); in test [13], -8.12% (inactive). The values for the max response in [14] and in test [16] were -8.26% (inactive) and -1.54% (inactive), respectively. Besides, the activity change % (negative = inhibition) in [8] was 0.623% (inactive). Further, the activation was -0.615% (inactive) in [9] and -0.806% (inactive) in test [10]. In addition, the outcome in test [17] was inactive.

Turning to `CCC(=O)C1C(=O)CC(C(=O)O)CC1=O` (stereo not given), the outcome in [3] and in test [17] was inactive. The Potency entry in test [4], in [20], in [5] and in [12] was “inactive” throughout. Also, the max response is -10.4% in test [18], 14.2% (inactive) in test [13], 6.24% (inactive) in test [14] and -8.49% (inactive) in test [16]. For the same molecule, the activation in test [9] was 2.03% (inactive); in test [10], -0.512% (inactive).

`O=C=NCCCCCCN=C=O`: the Potency result in test [19], in [2], in test [4], in [20], in test [5] and in test [12] was “inactive” each time. The Potency result in test [15] was “inactive”. The max response in [1] is 15.2%; in test [18], -10.7%; in [6] it was -6.96%; in test [7], -6.2% (inactive); in [11], -1.66% (inactive); in test [13] it was -0.323% (inactive). Moreover, the max response was -9.94% (inactive) in [14] and -0.542% (inactive) in [16]. Also, the result in [3] and in [17] was inactive. Also, the activation in test [9] is 1.63% (inactive); in test [10] it was -0.825% (inactive).

Take `CCCCC/C=C\C/C=C\CCCCCCCC(=O)OC`: the Potency entry in [19], in test [2], in test [20], in test [5], in [12] and in [15] was “inactive” each time. The max response was 10.1% in test [1]; -7.14% in [18]; 7.06% in [6]; -5.56% (inactive) in test [7]; -0.289% (inactive) in test [11]; -4.45% (inactive) in [13]. For the same molecule, the max response in test [14] was -12.5% (inactive); in test [16], -0.654% (inactive). The call in [3] and in test [17] was inactive. The activity change % (negative = inhibition) in test [8] is -14.4% (inactive). The figures for the activation in test [9] and in [10] were -2.82% (inactive) and 1.77% (inactive), respectively.
